About 2,000 (36%) of roughly 5,500 compounds were called active. Roughly 18% stayed inconclusive and do not appear here. Rule as the data show it: active = normalized growth mostly below about 0.91 (no sharp cut-off); inconclusive = no clear call, values can overlap the other calls; inactive = mostly above about 0.92. The list shows a part of the results.
Assay: chemical genetic growth profiling, strain panel (AID 1159580);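 also: tested at 20 µM; growth read once vehicle control cultures reached saturation at 30 °C; 1 = growth at the plate median or of vehicle wells; lower values mean less growth of the strain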
Settings: growth OD

Measured: normalized growth

NC(N)=NS(=O)(=O)c1ccc(N)cc1
inactive: S. cerevisiae deletion strains, locus YJR066W, strain TOR1, hits give low values 0.909 | S. cerevisiae deletion strains, locus YKL009W, strain mrt4, hits give low values 0.993 | S. cerevisiae deletion strains, locus YKL068W, hits give low values 1 | S. cerevisiae deletion strains, locus YKL085W, strain MDH1 (second series), hits give low values 1.02 | S. cerevisiae deletion strains, locus YKL085W, strain MDH1, hits give low values 1.02 | S. cerevisiae deletion strains, locus YKL160W, strain elf1, hits give low values 0.996 | S. cerevisiae deletion strains, locus YKL190W, strain CNB1, hits give low values 1.01 | S. cerevisiae deletion strains, locus YKR001C, strain vps1, hits give low values 1.01 | S. cerevisiae deletion strains, locus YKR026C, strain gcn3, hits give low values 0.955 | S. cerevisiae deletion strains, locus YKR091W, strain srl3, hits give low values 0.991 | S. cerevisiae deletion strains, locus YLL001W, strain dnm1, hits give low values 0.998 | S. cerevisiae deletion strains, locus YLL026W, hits give low values 0.991 | S. cerevisiae deletion strains, locus YLL041C, strain sdh2, hits give low values 0.973 | S. cerevisiae deletion strains, locus YLR027C, strain aat2, hits give low values 0.974 | S. cerevisiae deletion strains, locus YLR039C, strain RIC1, hits give low values 1.02 | S. cerevisiae deletion strains, locus YLR058C, strain SHM2, hits give low values 1.02 | S. cerevisiae deletion strains, locus YLR102C, strain apc9, hits give low values 0.986 | S. cerevisiae deletion strains, locus YLR113W, strain HOG1, hits give low values 0.967 | S. cerevisiae deletion strains, locus YLR221C, strain rsa3, hits give low values 0.984 | S. cerevisiae deletion strains, locus YLR258W, strain gsy2, hits give low values 0.998 | S. cerevisiae deletion strains, locus YLR262C, strain YPT6 (second series), hits give low values 0.984 | S. cerevisiae deletion strains, locus YLR262C, strain YPT6, hits give low values 1.03 | S. cerevisiae deletion strains, locus YLR268W, strain sec22, hits give low values 0.996 | S. cerevisiae deletion strains, locus YLR320W, strain mms22, hits give low values 0.992 | S. cerevisiae deletion strains, locus YLR330W, strain CHS5, hits give low values 1.01 | S. cerevisiae deletion strains, locus YLR342W, strain FKS1 (second series), hits give low values 1.01 | S. cerevisiae deletion strains, locus YLR342W, strain FKS1, hits give low values 0.977 | S. cerevisiae deletion strains, locus YLR357W, strain rsc2, hits give low values 0.986 | S. cerevisiae deletion strains, locus YLR370C, strain arc18, hits give low values 0.981 | S. cerevisiae deletion strains, locus YLR371W, strain rom2, hits give low values 0.993 | S. cerevisiae deletion strains, locus YLR384C, strain iki3, hits give low values 0.995 | S. cerevisiae deletion strains, locus YLR418C, strain cdc73, hits give low values 0.994 | S. cerevisiae deletion strains, locus YML016C, strain PPZ1, hits give low values 1.01 | S. cerevisiae deletion strains, locus YML032C, strain rad52, hits give low values 0.987 | S. cerevisiae deletion strains, locus YML120C, strain ndi1, hits give low values 0.978 | S. cerevisiae deletion strains, locus YML124C, strain tub3, hits give low values 0.992 | S. cerevisiae deletion strains, locus YMR058W, strain fet3, hits give low values 0.984 | S. cerevisiae deletion strains, locus YMR078C, strain ctf18, hits give low values 0.997 | S. cerevisiae deletion strains, locus YMR125W, strain sto1, hits give low values 0.966 | S. cerevisiae deletion strains, locus YMR129W, hits give low values 0.997 | S. cerevisiae deletion strains, locus YMR205C, strain PFK2, hits give low values 1 | S. cerevisiae deletion strains, locus YMR223W, strain ubp8, hits give low values 0.996 | S. cerevisiae deletion strains, locus YMR231W, strain pep5, hits give low values 1 | S. cerevisiae deletion strains, locus YMR307W, strain GAS1, hits give low values 1.03 | S. cerevisiae deletion strains, locus YNL067W, strain RPL9B, hits give low values 1.03 | S. cerevisiae deletion strains, locus YNL071W, strain lat1, hits give low values 0.986 | S. cerevisiae deletion strains, locus YNL128W, strain TEP1, hits give low values 1.03 | S. cerevisiae deletion strains, locus YNL153C, strain GIM3, hits give low values 1.04 | S. cerevisiae deletion strains, locus YNL183C, strain NPR1, hits give low values 0.918 | S. cerevisiae deletion strains, locus YNL209W, strain ssb2, hits give low values 0.993 | S. cerevisiae deletion strains, locus YNL233W, strain BNI4, hits give low values 1.03 | S. cerevisiae deletion strains, locus YNL248C, strain rpa49, hits give low values 0.972 | S. cerevisiae deletion strains, locus YNL250W, strain rad50, hits give low values 0.987 | S. cerevisiae deletion strains, locus YNL271C, strain bni1, hits give low values 0.985 | S. cerevisiae deletion strains, locus YNL298W, strain CLA4, hits give low values 0.994 | S. cerevisiae deletion strains, locus YNL307C, strain MCK1, hits give low values 0.987 | S. cerevisiae deletion strains, locus YNL322C, strain KRE1 (second series), hits give low values 0.967 | S. cerevisiae deletion strains, locus YNR049C, strain mso1, hits give low values 0.981 | S. cerevisiae deletion strains, locus YNR052C, strain pop2, hits give low values 0.986 | S. cerevisiae deletion strains, locus YOL006C, strain TOP1, hits give low values 1.09 | S. cerevisiae deletion strains, locus YOL012C, strain htz1 0.841 | S. cerevisiae deletion strains, locus YOL147C, strain pex11, hits give low values 0.992 | S. cerevisiae deletion strains, locus YOR001W, strain rrp6, hits give low values 0.986 | S. cerevisiae deletion strains, locus YOR061W, strain CKA2, hits give low values 1.02 | S. cerevisiae deletion strains, locus YOR069W, strain VPS5, hits give low values 1.01 | S. cerevisiae deletion strains, locus YOR070C, strain gyp1, hits give low values 0.979 | S. cerevisiae deletion strains, locus YOR080W, strain dia2, hits give low values 0.985 | S. cerevisiae deletion strains, locus YOR083W, strain WHI5, hits give low values 0.979 | S. cerevisiae deletion strains, locus YOR106W, strain vam3, hits give low values 0.976 | S. cerevisiae deletion strains, locus YOR136W, strain idh2, hits give low values 0.986 | S. cerevisiae deletion strains, locus YOR144C, strain elg1, hits give low values 0.99 | S. cerevisiae deletion strains, locus YOR184W, strain ser1, hits give low values 1.02 | S. cerevisiae deletion strains, locus YOR231W, strain MKK1, hits give low values 0.98 | S. cerevisiae deletion strains, locus YOR265W, strain rbl2, hits give low values 0.979 | S. cerevisiae deletion strains, locus YOR270C, strain vph1, hits give low values 0.973 | S. cerevisiae deletion strains, locus YOR290C, strain snf2, hits give low values 0.992 | S. cerevisiae deletion strains, locus YOR316C, strain cot1, hits give low values 0.993 | S. cerevisiae deletion strains, locus YPL051W, strain arl3, hits give low values 0.997 | S. cerevisiae deletion strains, locus YPL055C, strain LGE1, hits give low values 1.07 | S. cerevisiae deletion strains, locus YPL078C, strain atp4, hits give low values 0.994 | S. cerevisiae deletion strains, locus YPL106C, strain sse1, hits give low values 0.953 | S. cerevisiae deletion strains, locus YPL240C, strain hsp82, hits give low values 0.991 | S. cerevisiae deletion strains, locus YPL256C, strain CLN2, hits give low values 0.953 | S. cerevisiae deletion strains, locus YPR119W, strain clb2, hits give low values 0.994 | S. cerevisiae deletion strains, locus YPR141C, strain kar3, hits give low values 0.997 | S. cerevisiae deletion strains, locus YPR163C, strain tif3, hits give low values 0.997 | S. cerevisiae deletion strains, locus YPR167C, strain met16, hits give low values 0.993 | S. cerevisiae deletion strains, strain wtn01, hits give low values 0.988 | S. cerevisiae strains, strain wild type, hits give low values 1.02

Source: PubChem BioAssay AID1159580 (chemical genetic matrix, 2015)
